Screening data (PubChem BioAssay)
SUMO1 PPI mod: alters human SUMO1 binding to SIM partners. P63165. SUMO1 binding to a labelled peptide, TR-FRET, 1 h. inhibition, % at 20 µM. hit rate 0.33% among 360,000. AID 602429; in the data active = inhibition above about 37%
ATG4B inh: blocks human ATG4B protease cleavage of LC3 substrate; Q9Y4P1; ATG4B cleavage of LC3-PLA2, NBD-HPC fluorescence, 1 h; inhibition, % at 8.33 µM; hit rate 0.51% among 340,000; AID 504462; in the data active = inhibition above about 40%
Rin1-Abl PPI inh: inhibitors of human Rin1-Abl protein interaction. TR-FRET Rin1/Abl binding, biochemical. inhibition, % at 7.35 µM. hit rate 0.4% among 360,000; in the data active = inhibition above about 5%, passing the limit was not always enough
Neddylation inh: cullin neddylation inhibition | TR-FRET cullin neddylation, biochemical | hit rate 0.58% among 360,000 | inhibition, % at 25 µM | P61081+Q13564; in the data active = inhibition above about 36%
Target sequence (P61081 whole entry, looked up): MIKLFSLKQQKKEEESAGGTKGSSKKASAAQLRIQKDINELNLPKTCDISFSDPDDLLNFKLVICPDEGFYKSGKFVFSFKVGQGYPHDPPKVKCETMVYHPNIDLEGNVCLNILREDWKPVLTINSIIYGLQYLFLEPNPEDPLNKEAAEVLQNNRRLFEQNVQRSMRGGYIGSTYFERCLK
Target sequence (Q13564 whole entry, looked up): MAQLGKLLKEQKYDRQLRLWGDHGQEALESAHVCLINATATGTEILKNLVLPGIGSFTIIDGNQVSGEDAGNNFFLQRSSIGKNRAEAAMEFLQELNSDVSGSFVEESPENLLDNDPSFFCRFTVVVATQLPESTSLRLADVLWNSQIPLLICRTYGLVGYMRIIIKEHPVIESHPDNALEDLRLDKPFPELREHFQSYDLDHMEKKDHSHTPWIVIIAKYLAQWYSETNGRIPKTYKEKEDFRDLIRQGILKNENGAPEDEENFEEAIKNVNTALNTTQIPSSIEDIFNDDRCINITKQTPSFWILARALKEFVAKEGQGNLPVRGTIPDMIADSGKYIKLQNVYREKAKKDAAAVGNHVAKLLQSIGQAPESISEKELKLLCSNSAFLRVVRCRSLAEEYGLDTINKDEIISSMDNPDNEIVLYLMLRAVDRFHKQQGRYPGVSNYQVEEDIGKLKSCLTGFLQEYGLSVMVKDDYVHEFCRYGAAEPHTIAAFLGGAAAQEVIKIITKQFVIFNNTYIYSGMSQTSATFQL
Rin1-Abl confirm: confirmation of inhibitors of human Rin1-Abl interaction. TR-FRET Rin1-Abl binding, purified proteins. inhibition, % at 7.35 µM. shares compounds with Rin1-Abl PPI inh. hit rate 49% among 1,300
GFP quench-1: GFP fluorescence interference artifact; AID 602125; hit rate 8.5% among 1,300; inhibition, % at 6.75 µM; shares compounds with Rin1-Abl PPI inh; inhibitors/quenchers counterscreen;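 also: ABL1-eGFP fusion protein alone without its partner RIN1-SBP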
GFP quench dose: counter-screen for Rin1-Abl inhibitors: GFP quenchers, dose response | shares compounds with Rin1-Abl PPI inh | GFP fluorescence interference/quenching counterscreen | IC50, µM | 230 tested, under 10 active | AID 602182; call rule not given here;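 also: ABL1-eGFP fusion protein alone without its RIN1 binding partner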
GFP quench-2: GFP quenching artifact for Rin1-Abl inhibitor hits; shares compounds with Rin1-Abl PPI inh; GFP fluorescence quenching counterscreen, biochemical; IC50, µM; 25 tested, under 10 active; call rule not given here
Of the large screens only hits and unclear results are named; the others gave an inactive call (follow-up assays come after a bar, where shown). Shown are actives, neighbours in structure and some others; about 1.7% of the full set was active somewhere. Rule as the data show it, unless noted: active = inhibition above about 6.5%; inactive = the rest.

O=C(c1ccc2c(c1)OCO2)N1CCN(c2ncccn2)CC1	Rin1-Abl PPI inh 5.3 | Rin1-Abl confirm inactive | GFP quench-1 inactive
CN(CCc1ccccc1)C(=O)c1ccc(NC(=O)Cc2ccc(NC(=O)C3CCN(C(=O)C4CCC4)CC3)cc2)cc1	Rin1-Abl PPI inh 26.5 | Rin1-Abl confirm 25.8 | GFP quench-1 inactive | GFP quench dose inactive
CN(C(=O)c1ccc(NC(=O)Cc2ccc(NC(=O)C3CCN(C(=O)c4ccccc4)CC3)cc2)cc1)C1CC1	Rin1-Abl PPI inh 77.2 | Rin1-Abl confirm 79.3 | GFP quench-1 inactive | GFP quench dose inactive | GFP quench-2 inactive
CC(=O)Oc1ccc(C2=Cc3ccc(OC(C)=O)cc3OC2C)cc1 (centres undefined)	none
CC(NC(=O)c1cc2c(=O)n(C)c3ccccc3c2n1C)c1ccc2c(c1)OCCO2 (centres undefined)	Rin1-Abl PPI inh 7.6 | Rin1-Abl confirm 10.6 | GFP quench-1 inactive
Oc1ccc(/C=N/Nc2ccnc3cc(Cl)ccc23)cc1O	SUMO1 PPI mod 54.9, Rin1-Abl PPI inh 10.8 | Rin1-Abl confirm inactive | GFP quench-1 inactive
COc1ccccc1/C=C/CN1CCC(Oc2ccc(C(=O)N3CCCCC3)cc2)CC1	Rin1-Abl PPI inh 10.4 | Rin1-Abl confirm 8.4 | GFP quench-1 inactive
O=C(Nc1ccc(Oc2ccccc2)cc1)C1CCN(c2c3c(nc4ncnn24)CCC3)CC1	Rin1-Abl PPI inh 6.0 | Rin1-Abl confirm 11.7 | GFP quench-1 inactive
Cc1ccc2nc(C3CCCCC3)c(Cc3ccsc3)n2c1	none (no result: ATG4B inh, Rin1-Abl PPI inh)
COc1ccc(OCCCC(=O)NCCc2nc3ccccc3[nH]2)cc1	none
CCN(CC)S(=O)(=O)c1ccc(SCC(=O)c2c(N)n(C3CC3)c(=O)[nH]c2=O)nc1	none (no result: ATG4B inh)
Clc1nc(NC2CCCCC2)c2cn[nH]c2n1	none
CCOC(=O)c1c(NC(=O)COC(=O)c2ccccn2)sc(C(=O)N(C)C)c1C	none
CN(C(=O)c1ccc(NC(=O)Cc2ccc(NC(=O)C3CCN(C(=O)C4CCC4)CC3)cc2)cc1)C1CCCC1	none
Oc1ccc(/C=N/Nc2ccnc3cc(Cl)ccc23)c(O)c1O	Rin1-Abl PPI inh 23.6 | Rin1-Abl confirm 26.2 | GFP quench-1 7.5
CN(CCc1ccccc1)C(=O)c1ccc(NC(=O)Cc2ccc(NC(=O)C3CCN(C(=O)C4CCCCC4)CC3)cc2)cc1	Rin1-Abl PPI inh 30.6 | Rin1-Abl confirm 30.2 | GFP quench-1 inactive | GFP quench dose inactive
CCOC(=O)c1ccc(NC(=O)COc2ccccc2CNCCc2ccccc2)cc1	Rin1-Abl PPI inh 19 | Rin1-Abl confirm 24 | GFP quench-1 inactive | GFP quench dose inactive
Oc1c(CN2CCOCC2)cc(CN2CCOCC2)c(O)c1O	Rin1-Abl PPI inh 22.8 | Rin1-Abl confirm 7.0 | GFP quench-1 inactive
CCOc1ccc(CN(C)C(=O)c2ccc(NC(=O)CC3SC(N4CCCC4)=NC3=O)cc2)cc1 (centres undefined)	Rin1-Abl PPI inh 10.4 | Rin1-Abl confirm inactive | GFP quench-1 inactive
Cc1nc(C)n(C)c(=O)c1-c1ccccc1	Rin1-Abl PPI inh 39.9 | Rin1-Abl confirm inactive | GFP quench-1 inactive
CN(CCc1ccccc1)C(=O)c1ccc(NC(=O)Cc2cccc(NC(=O)C3CCN(C(=O)C4CCCC4)CC3)c2)cc1	Rin1-Abl PPI inh 12.2 | Rin1-Abl confirm 15.5 | GFP quench-1 inactive
COc1ccc(CCC(=O)NCCc2nc3ccccc3[nH]2)cc1	Rin1-Abl PPI inh 6.0 | Rin1-Abl confirm inactive | GFP quench-1 inactive
Cc1c(Cl)cccc1N=C(N)N=C(N)N	Rin1-Abl PPI inh 9.1 | Rin1-Abl confirm inactive | GFP quench-1 inactive
O=C(CSc1ccc2nnc(-c3cccnc3)n2n1)Nc1ccccc1	none
CCOc1cc(N2CCOCC2)c(OCC)cc1NC(C)C(=O)N1CCN(CC)CC1 (centres undefined)	Rin1-Abl PPI inh 37.9 | Rin1-Abl confirm inactive | GFP quench-1 inactive
Cc1ccc(C2/C(=C(\O)c3ccc4c(c3)OCCO4)C(=O)C(=O)N2CC2CCCO2)cc1 (centres undefined)	Rin1-Abl PPI inh 8.5 | Rin1-Abl confirm inactive | GFP quench-1 inactive
Cc1ccc(C)c(NC(=O)C2C3C=CC(O3)C2C(=O)O)c1 (centres undefined)	Rin1-Abl PPI inh 7.6 | Rin1-Abl confirm inactive | GFP quench-1 inactive
O=C(Nc1ccc(S(=O)(=O)NC2=NCCCCC2)cc1)c1cccc(OC(F)F)c1	none (no result: ATG4B inh)
O=C(Nc1ccc(Cl)c(Cl)c1)Nn1cnnc1	none
Cc1csc(=O)n1CCC(=O)OCC(=O)NNC(=O)c1ccc(Cl)cc1	none
O=C(Nc1nc2n(n1)C(c1ccccc1)CC(c1ccc(Cl)cc1)N2)c1ccco1 (centres undefined)	none
Cc1ccc(-c2nn3c(-c4ccco4)nnc3c3ccccc23)cc1S(=O)(=O)NCC1CCCO1 (centres undefined)	Rin1-Abl PPI inh 11 | Rin1-Abl confirm 27 | GFP quench-1 inactive | GFP quench dose inactive
O=c1[nH]c(CSc2ccccn2)nc2c1oc1ccccc12	Rin1-Abl PPI inh 9.9 | Rin1-Abl confirm inactive | GFP quench-1 inactive
CC(=O)c1cccc(NC(=O)CNC(=O)c2cc3ccccc3o2)c1	Rin1-Abl PPI inh 17.2 | Rin1-Abl confirm inactive | GFP quench-1 inactive
COc1ccccc1CNC(=O)CSc1nnc2ccc(-c3cccnc3)nn12	Rin1-Abl PPI inh 12.9 | Rin1-Abl confirm 16.8 | GFP quench-1 inactive | GFP quench dose inactive
CC(=Cc1ccccc1)C=C1SC(=S)N(CCCC(=O)Nc2ccc(C(=O)O)cc2)C1=O	none (no result: ATG4B inh)
O=C1c2ccccc2C(=O)N1/N=C/c1ccc(O)c(O)c1	Rin1-Abl PPI inh 11.1 | Rin1-Abl confirm inactive | GFP quench-1 inactive
COCC(=O)N1CCC2CC1c1c(-c3ccc(C(F)(F)F)cc3)cccc12 (centres undefined)	none
O=C1NC[C@@H](CCCCN2C[C@H](Cc3ccc(O)cc3)N(CC3CCCCC3)C(=O)C2=O)N(CCc2ccccc2)C1=O	none (no result: ATG4B inh, Rin1-Abl PPI inh)
O=[N+]([O-])c1cccc(S(=O)(=O)NCCOc2cccc3cccnc23)c1	Rin1-Abl PPI inh 10.3 | Rin1-Abl confirm inactive | GFP quench-1 inactive
CN(Cc1ccccc1)C(=O)c1ncn2c1c(=O)[nH]c1cccnc12	none (no result: ATG4B inh)
COC(=O)CCSCc1cn2cc(Cl)ccc2n1	Rin1-Abl PPI inh 38.6 | Rin1-Abl confirm 44.2 | GFP quench-1 inactive | GFP quench dose inactive
CC1CCCCC1NC(=O)COC(=O)c1c2c(nc3ccccc13)/C(=C\c1ccco1)CC2 (centres undefined)	none
COc1ccc(N2C(=O)c3ccccc3NC(=O)C2C(=O)NCc2ccco2)cc1 (centres undefined)	none (no result: ATG4B inh, Rin1-Abl PPI inh)
Cc1nc2ccccc2nc1N1CCCCC1	none
